Data on 25 compounds can be found in PubChem BioAssay (Tox21).

Values joined by “and” are separate entries in the source; they are usually repeats but may differ in a detail not shown here. Equal values may be shown once. Inconclusive results are not listed. A call without a number means that no potency is given here. Active and inactive are the calls of the source. Unless noted, the call rests on the fitted dose curve; in most records, active means well fitted cell-killing curve with a large enough effect in the repeat runs; inconclusive means weak or mixed curves, or effect the other way; inactive means no such curve, though single readings can be large or run the other way.
Potency means the concentration at half of the fitted maximal effect.

Chain of Peroxisome proliferator-activated receptor gamma (Homo sapiens) (P37231 whole entry, looked up): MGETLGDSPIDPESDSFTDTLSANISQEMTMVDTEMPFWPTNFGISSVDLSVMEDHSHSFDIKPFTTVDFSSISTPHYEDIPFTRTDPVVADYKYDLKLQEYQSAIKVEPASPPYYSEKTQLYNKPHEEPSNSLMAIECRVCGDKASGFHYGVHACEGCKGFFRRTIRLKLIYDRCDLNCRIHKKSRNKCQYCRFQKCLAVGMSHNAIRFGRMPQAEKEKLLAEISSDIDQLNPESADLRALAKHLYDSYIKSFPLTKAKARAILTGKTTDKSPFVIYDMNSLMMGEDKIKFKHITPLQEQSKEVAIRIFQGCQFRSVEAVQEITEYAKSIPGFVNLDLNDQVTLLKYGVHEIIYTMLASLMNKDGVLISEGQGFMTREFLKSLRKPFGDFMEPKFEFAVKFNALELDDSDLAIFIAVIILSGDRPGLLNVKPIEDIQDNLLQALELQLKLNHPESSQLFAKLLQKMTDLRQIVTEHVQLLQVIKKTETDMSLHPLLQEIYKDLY

One experiment deals with Peroxisome proliferator-activated receptor gamma (Homo sapiens) (UniProt P37231). The experiment can be described thus: qHTS assay to identify small molecule antagonists of the peroxisome proliferator-activated receptor gamma (PPARg) signaling pathway (AID 743191; calls by dose curve; further: nearly all actives have a fitted effect of over 30% in size). Conditions: HEK293H PPARg-UAS-bla, beta-lactamase ratio, antagonist, 17 h; series mostly up to 62.6 µM. In outline:
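Beta-lactamase reporter under UAS control in HEK293H PPARg-bla cells; compound treatment 17 h at 37C. Read-out: fluorescence intensity after 1 h room-temperature incubation with LiveBLAzer B/G FRET substrate.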
On the technique in general: In qHTS, concentration-response curves come from the screen itself.
On to `CC1(C)CCC(C)(C)c2cc(C(=O)Nc3ccc(C(=O)O)cc3)ccc21`, for which the Potency entry is “inactive”. For `Oc1ccc(Cl)cc1Sc1cc(Cl)ccc1O`, the Potency was 13.3 µM (active). Same read-out and setting: then `COc1ccc(CN2CCN(C(c3ccc(F)cc3)c3ccc(F)cc3)CC2)c(OC)c1OC`, with 26.6 µM (active); and `COc1c(C)c2c(c(O)c1C/C=C(\C)CCC(=O)O)C(=O)OC2`, with 0.473 µM (active); and `O=C1CCCCCN1SSN1CCCCCC1=O`, with “inactive”. The same measure, in the same setting: then `OCc1c[nH]c2ccccc12`, with 12.3 µM (active).

Turning to `CCCCCCCCS(=O)C(C)Cc1ccc2c(c1)OCO2` (stereo unspecified), the Potency is 56 µM (active).

Test system in the next experiment: not listed separately
The experiment in a line: qHTS assay to identify small molecule antagonists of the peroxisome proliferator-activated receptor gamma (PPARg) signaling pathway - cell viability counter screen (AID 743194). Further: nearly all actives have a fitted effect of over 55% in size. Conditions: PPARg-bla HEK293H viability, CellTiter-Glo luminescence, 17 h, co-treated with 50 nM rosiglitazone; series mostly up to 62.6 µM. In a few lines:
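Viability was measured as CellTiter-Glo luminescence in GeneBLAzer PPARg UAS-bla HEK293H cells. These cells had been exposed 17 h at 37 C to compounds together with rosiglitazone at 50 nM final, with the beta-lactamase readout taken in the same wells.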
Consider `CC1(C)CCC(C)(C)c2cc(C(=O)Nc3ccc(C(=O)O)cc3)ccc21`, for which the Potency result was “inactive”. In the case of `C[n+]1ccn(Cc2ccccc2)c1`, the Potency entry is “inactive”. The same measure, in the same setting: with `CCCN(CCC)c1c([N+](=O)[O-])cc(C(F)(F)F)c(N)c1[N+](=O)[O-]` the figure was 19.4 µM (active); with `CCN(CC)CCNC(=O)c1c(C)[nH]c(/C=C2\C(=O)Nc3ccc(F)cc32)c1C`, 16.8 µM (active). With `CSc1ccc2c(c1)C(N1CCN(C)CC1)Cc1ccccc1S2` (stereo unspecified), the Potency was 18.8 µM (active). `Oc1ccc(Cl)cc1Sc1cc(Cl)ccc1O`: the Potency is 4.89 µM (active) and 5.96 µM (active). For `CCOc1nc2cccc(C(=O)OC(C)OC(=O)OC3CCCCC3)c2n1Cc1ccc(-c2ccccc2-c2nn[nH]n2)cc1` (stereo unspecified), the Potency was 9.76 µM (active). Regarding `OCCN(CCO)c1nc(N2CCCCC2)c2nc(N(CCO)CCO)nc(N3CCCCC3)c2n1`, the Potency entry was “inactive”.

With `O=c1cccccc1O`, the Potency result is “inactive”. As for `O=C1c2ccccc2Cc2ccccc21`, the Potency result is “inactive”.

For `Fc1ccc([C@@H]2CCNC[C@H]2COc2ccc3c(c2)OCO3)cc1`, the Potency entry is “inactive”. The same measure, in the same setting: with `CCOc1ccc2nc3cc(N)ccc3c(N)c2c1` the entry was “inactive”. `CCOC(=O)/C=C(C)/C=C/C=C(C)/C=C/c1c(C)cc(OC)c(C)c1C`: the Potency result is “inactive”. On to `O=C(Nc1cccc([N+](=O)[O-])c1)c1cc2ccccc2cc1O`, for which the Potency was 0.195 µM (active). As for `COc1ccc(CN2CCN(C(c3ccc(F)cc3)c3ccc(F)cc3)CC2)c(OC)c1OC`, the Potency is 26.6 µM (active). Regarding `CCCCCCOC(=O)c1ccc(O)cc1`, the Potency entry is “inactive”. Consider `COc1c(C)c2c(c(O)c1C/C=C(\C)CCC(=O)O)C(=O)OC2`, for which the Potency result is “inactive”. In the case of `Cc1cc2c(cc1C(F)(F)F)N(C(=O)Nc1ccc(Oc3cccnc3C)nc1)CC2`, the Potency entry is “inactive”. For the compound `O=C1CCCCCN1SSN1CCCCCC1=O`, the Potency entry was “inactive”. With `Cc1cc(N)c(S(=O)(=O)O)cc1Cl`, the Potency entry was “inactive”. Same read-out and setting: then `CN1CCC(Nc2ncc3ncnc(Nc4ccc(F)c(Cl)c4)c3n2)CC1`, with “inactive”.

For the compound `CCCCCCCCS(=O)C(C)Cc1ccc2c(c1)OCO2` (stereo unspecified), the Potency result is “inactive”. On to `O=C(NOCC1CC1)c1ccc(F)c(F)c1Nc1ccc(I)cc1Cl`, for which the Potency was 13.3 µM (active). Regarding `NC(=O)N1C(=O)C(C(=O)c2cc(Cl)cs2)c2cc(F)c(Cl)cc21` (stereo unspecified), the Potency was 13.8 µM (active).
